PubChem BioAssay AID1159580 (chemical genetic matrix, 2015)
Several values for one entry are separate records, joined by “and”; a condition that tells them apart may be missing. Equal values may be shown once. Out of some 5,500 compounds screened, about 2,000 (36%) were called active. Another 18% or so got no clear call; they are omitted. Cut-off read from the data, not from the text of the source: active = normalized growth mostly below about 0.91 (no sharp cut-off); inconclusive = no clear call, values can overlap the other calls; inactive = mostly above about 0.92. This is one part of the list.

Experiment: chemical genetic growth profiling, strain panel (AID 1159580);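 note: tested at 20 µM; growth read once vehicle control cultures reached saturation at 30 °C; 1 = growth at the plate median or of vehicle wells; lower values mean less growth of the strain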
Details: S. cerevisiae deletion strains, growth OD

Measured: normalized growth

CC[n+]1c(-c2ccccc2)c2cc(N)ccc2c2ccc(N)cc21
inactive: locus YAL021C, strain ccr4, stronger effect = lower value 0.918 | locus YAL026C, strain drs2, stronger effect = lower value 0.966 | locus YAL030W, strain snc1, stronger effect = lower value 0.971 | locus YBL061C, strain skt5, stronger effect = lower value 0.974 | locus YBR009C, strain hhf1, stronger effect = lower value 0.966 | locus YBR021W, strain FUR4, stronger effect = lower value 1.06 | locus YBR023C, strain chs3, stronger effect = lower value 0.979 | locus YBR171W, strain sec66, stronger effect = lower value 0.977 | locus YBR229C, strain ROT2, stronger effect = lower value 0.952 | locus YBR231C, strain swc5, stronger effect = lower value 0.966 | locus YBR279W, strain paf1, stronger effect = lower value 0.947 | locus YCL011C, strain gbp2, stronger effect = lower value 0.981 | locus YCL016C, strain dcc1, stronger effect = lower value 0.943 | locus YCL069W, strain vba3, stronger effect = lower value 0.959 | locus YCR088W, strain abp1, stronger effect = lower value 0.954 | locus YDL005C, strain med2, stronger effect = lower value 0.99 | locus YDL040C, strain nat1, stronger effect = lower value 0.969 | locus YDL074C, strain BRE1, stronger effect = lower value 0.822 | locus YDL101C, strain DUN1, stronger effect = lower value 0.93 | locus YDL192W, strain arf1, stronger effect = lower value 0.922 | locus YDR001C, strain nth1, stronger effect = lower value 0.953 | locus YDR069C, strain doa4, stronger effect = lower value 0.974 | locus YDR137W, strain rgp1, stronger effect = lower value 0.997 | locus YDR159W, strain sac3, stronger effect = lower value 1.02 | locus YDR195W, strain ref2 1.04 | locus YDR297W, strain sur2, stronger effect = lower value 0.954 | locus YDR334W, strain swr1, stronger effect = lower value 0.957 | locus YDR335W, strain msn5, stronger effect = lower value 0.983 | locus YDR392W, strain spt3, stronger effect = lower value 0.965 | locus YEL003W, strain gim4, stronger effect = lower value 0.956 | locus YEL037C, strain rad23, stronger effect = lower value 0.965 | locus YEL061C, strain CIN8 (second series), stronger effect = lower value 0.946 | locus YER015W, strain faa2, stronger effect = lower value 0.97 | locus YER016W, strain bim1, stronger effect = lower value 0.953 | locus YER110C, stronger effect = lower value 0.967 | locus YER111C, strain swi4, stronger effect = lower value 0.939 | locus YER155C, strain BEM2 (second series), stronger effect = lower value 0.939 | locus YER155C, strain BEM2, stronger effect = lower value 0.937 | locus YFR010W, strain ubp6, stronger effect = lower value 0.97 | locus YGL167C, strain pmr1, stronger effect = lower value 0.986 | locus YGL173C, strain kem1, stronger effect = lower value 0.96 | locus YGL227W, strain vid30, stronger effect = lower value 0.975 | locus YGL240W, strain doc1, stronger effect = lower value 1.01 | locus YGL253W, strain hxk2, stronger effect = lower value 0.94 | locus YGR252W, strain gcn5, stronger effect = lower value 0.94 | locus YHR013C, strain ard1, stronger effect = lower value 0.988 | locus YHR027C, strain rpn1, stronger effect = lower value 0.954 | locus YHR094C, strain hxt1, stronger effect = lower value 0.925 | locus YHR142W, strain chs7, stronger effect = lower value 0.974 | locus YJL092W, strain hpr5, stronger effect = lower value 0.946 | locus YJL095W, strain BCK1 (second series), stronger effect = lower value 0.979 | locus YJL115W, strain asf1, stronger effect = lower value 0.926 | locus YJL129C, strain trk1, stronger effect = lower value 1.08 | locus YJL154C, strain vps35, stronger effect = lower value 0.949 | locus YJL164C, strain tpk1, stronger effect = lower value 0.963 | locus YJL166W, strain qcr8, stronger effect = lower value 0.993 | locus YJL187C, strain SWE1, stronger effect = lower value 0.995
active: locus YAL013W, strain DEP1, stronger effect = lower value 0.879 | locus YCL029C, strain bik1, stronger effect = lower value 0.664 | locus YDL035C, strain GPR1, stronger effect = lower value 0.703 | locus YDL134C, strain PPH21, stronger effect = lower value 0.776 | locus YDL185W, strain tfp1, stronger effect = lower value 0.853 | locus YDR101C, strain arx1, stronger effect = lower value 0.886 | locus YDR162C, strain NBP2, stronger effect = lower value 0.706 | locus YDR318W, strain mcm21, stronger effect = lower value 0.885 | locus YDR388W, stronger effect = lower value 0.859 | locus YDR502C, strain sam2, stronger effect = lower value 0.801 | locus YEL061C, strain CIN8, stronger effect = lower value 0.766 | locus YER167W, strain BCK2, stronger effect = lower value 0.756 | locus YGL078C, strain dbp3, stronger effect = lower value 0.898 | locus YGL086W, strain mad1, stronger effect = lower value 0.856 | locus YGL248W, strain PDE1, stronger effect = lower value 0.845 | locus YGR135W, strain pre9, stronger effect = lower value 0.872 | locus YHR030C, strain SLT2, stronger effect = lower value 0.906 and 0.85 | locus YHR079C, strain IRE1 (second series), stronger effect = lower value 0.857 | locus YHR079C, strain IRE1, stronger effect = lower value 0.832 | locus YHR129C, strain ARP1, stronger effect = lower value 0.895 | locus YHR200W, strain rpn10, stronger effect = lower value 0.864 | locus YIL066C, strain RNR3, stronger effect = lower value 0.827 | locus YIL073C, strain SPO22, stronger effect = lower value 0.662 | locus YIL125W, strain kgd1, stronger effect = lower value 0.88 | locus YIR030C, strain dcg1, stronger effect = lower value 0.889 | locus YJL095W, strain BCK1, stronger effect = lower value 0.79 and 0.852 | locus YJL134W, strain LCB3, stronger effect = lower value 0.924 | locus YJL168C, strain set2, stronger effect = lower value 0.915 | locus YJL187C, strain SWE1 (second series), stronger effect = lower value 0.819 | locus YJR043C, strain POL32, stronger effect = lower value 0.687 | locus YJR066W, strain TOR1, stronger effect = lower value 0.773
